Test systems include RPMI-8226 leukemia; OVCAR-8 ovarian; OVCAR-5 ovarian; OVCAR-4 ovarian; SK-OV-3 ovarian; IGROV1 ovarian; OVCAR-3 ovarian; HS 578T breast; NCI/ADR-RES ovarian; T-47D breast; BT-549 breast; MDA-MB-435 melanoma; SW-620 colon; MCF7 breast; HCT-116 colon; HCC-2998 colon; KM12 colon.
Test in all cases: NCI-60 one-dose screen, 48 h (100 = growth as untreated, 0 = no growth, -100 = all killed)
Common to all, as to details: 10 µM unless noted

This is part of a sample that, as a whole, favours compounds with a hit. Of some 83,000 tested, about 20% had one in any assay.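 Results are percent growth after 48 hours of single-concentration exposure. 100 means growth as in untreated cells, lower positive values show inhibition; negative values down to -100 show cell death.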 A number with no mark means an inactive call. The source made the active and inactive calls. Rule for the calls: active = growth percent below 10; inactive = the rest.

Take `C=C1C(=O)O[C@H]2[C@H]1CC/C(COC(=O)NCc1nc3ccccc3[nH]1)=C\CC[C@@]1(C)O[C@@H]21`: the growth with RPMI-8226 leukemia is 34.7%; with OVCAR-8 ovarian, 93.6%; in the test on OVCAR-5 ovarian, 130%; in the test with OVCAR-4 ovarian it was 82.7%; in the test on SK-OV-3 ovarian it was 101%; in the test with IGROV1 ovarian, 62.7%. In addition, the growth with OVCAR-3 ovarian was 22%; in the test on HS 578T breast, 102%; with NCI/ADR-RES ovarian, 99.4%; in the test on T-47D breast, 43.4%; with BT-549 breast, 86.7%; in the test on MDA-MB-435 melanoma, 63.1%. The growth is 25.2% in the test on SW-620 colon; 36.5% in the test on MCF7 breast; 47.5% in the test on HCT-116 colon; 104% in the test on HCC-2998 colon; 99.3% with KM12 colon.
As to `CC1CCN(CCCCCOc2ccc3oc4cc(Cl)ccc4c(=O)c3c2)CC1`, the growth in the test with RPMI-8226 leukemia is 50.4%; in the test on OVCAR-8 ovarian, 73.6%; with OVCAR-5 ovarian it was 64.8%; in the test on OVCAR-4 ovarian it was 75.2%; in the test on SK-OV-3 ovarian, 96.5%; in the test on IGROV1 ovarian, 51.8%. Also, the growth with OVCAR-3 ovarian was 73.3%; in the test with HS 578T breast it was 84.8%; in the test on NCI/ADR-RES ovarian, 70.8%; in the test on T-47D breast, 64.6%; in the test with BT-549 breast, 81.8%; in the test on MDA-MB-435 melanoma, 3.73% (active). Moreover, the growth in the test with SW-620 colon is 36.8%; in the test on MCF7 breast it was 45.9%; in the test on HCT-116 colon, 23.3%; in the test on HCC-2998 colon it was 79.3%; with KM12 colon, 49.5%.
As for `O=C(O)c1cn(C2CC2)c2cc(N3CCN(C(=O)CSc4nnc(-c5ccc(Cl)cc5)n4-c4ccccc4)CC3)c(F)cc2c1=O`, the growth in the test with RPMI-8226 leukemia was 102%; in the test on OVCAR-8 ovarian, 102%; with OVCAR-5 ovarian it was 121%; in the test with OVCAR-4 ovarian, 110%; in the test on SK-OV-3 ovarian, 79.8%; in the test with IGROV1 ovarian, 107%. For the same compound, the growth in the test on OVCAR-3 ovarian was 110%; with HS 578T breast it was 101%; in the test with NCI/ADR-RES ovarian, 104%; in the test on T-47D breast it was 77.9%; with BT-549 breast, 99.1%; in the test on MDA-MB-435 melanoma, 102%. Moreover, the growth with SW-620 colon was 109%; with MCF7 breast, 110%; with HCT-116 colon, 103%; with HCC-2998 colon, 102%; in the test with KM12 colon, 103%.
For `O=c1[nH]nc(-c2ccccc2)c2sc(NC(=S)Nc3ccc(Cl)cc3)nc12`, the growth with RPMI-8226 leukemia was 87.8%; in the test with OVCAR-8 ovarian, 89.6%; with OVCAR-5 ovarian it was 98.6%; in the test on OVCAR-4 ovarian, 91.6%; with SK-OV-3 ovarian, 62.3%; in the test with IGROV1 ovarian, 94.2%. Besides, the growth with OVCAR-3 ovarian was 97.5%; with HS 578T breast, 102%; with NCI/ADR-RES ovarian it was 95.3%; with T-47D breast it was 59%; with BT-549 breast it was 92.6%; in the test with MDA-MB-435 melanoma, 103%. For the same compound, the growth is 98.1% in the test with SW-620 colon; 74.9% in the test with MCF7 breast; 87.8% with HCT-116 colon; 107% in the test with HCC-2998 colon; 90% in the test with KM12 colon.
As for `CCc1n(Cc2ccc3ccccc3c2)c2ccccc2[n+]1Cc1ccc2ccccc2c1`, the growth with RPMI-8226 leukemia is 13.5%; in the test with OVCAR-8 ovarian, 55.1%; with OVCAR-5 ovarian, 75.7%; in the test with OVCAR-4 ovarian it was 18.3%; with SK-OV-3 ovarian, 83%; with IGROV1 ovarian, 45.8%. In addition, the growth with OVCAR-3 ovarian is 34.3%; with HS 578T breast it was 82.7%; with NCI/ADR-RES ovarian it was 105%; in the test on T-47D breast, 25.4%; in the test on BT-549 breast, 58.7%; in the test with MDA-MB-435 melanoma it was 46.7%. The growth was 77.1% in the test on SW-620 colon; 49.6% in the test with MCF7 breast; 51.5% with HCT-116 colon; 58% with HCC-2998 colon; 39.6% in the test on KM12 colon.
As for `N#Cc1c(NC(=O)c2cccs2)[n+]([O-])c2cc(C(F)(F)F)ccc2[n+]1[O-]`, the growth in the test on RPMI-8226 leukemia is 95.5%; in the test with OVCAR-8 ovarian, 95.4%; in the test with OVCAR-5 ovarian, 111%; with OVCAR-4 ovarian, 94.1%; in the test with SK-OV-3 ovarian, 97.2%; in the test on IGROV1 ovarian, -54.2% (active). The growth was 81.9% in the test with OVCAR-3 ovarian; 84.5% in the test with HS 578T breast; 107% in the test on NCI/ADR-RES ovarian; 90.2% with T-47D breast; 93.9% in the test with BT-549 breast; 106% in the test on MDA-MB-435 melanoma. Further, the growth in the test with SW-620 colon is 89%; in the test with MCF7 breast, 98.7%; in the test on HCT-116 colon it was 95.2%; in the test with HCC-2998 colon, 99.2%; with KM12 colon, 108%.
With `O=c1c2ccccc2oc2ccc(OCCCCCN3CCCCCC3)cc12`, the growth with RPMI-8226 leukemia was 57.3%; in the test on OVCAR-8 ovarian, 75.5%; in the test on OVCAR-5 ovarian, 92%; with OVCAR-4 ovarian, 73.1%; in the test on SK-OV-3 ovarian, 93.5%; in the test on IGROV1 ovarian, 77.2%. Besides, the growth in the test on OVCAR-3 ovarian was 87.1%; in the test with HS 578T breast it was 88.8%; in the test with NCI/ADR-RES ovarian it was 77.8%; with T-47D breast, 58.8%; in the test with BT-549 breast, 78.5%; with MDA-MB-435 melanoma it was 73.8%. Also, the growth is 77.7% in the test with SW-620 colon; 68.2% with MCF7 breast; 58.4% in the test with HCT-116 colon; 84.6% in the test with HCC-2998 colon; 68.6% in the test with KM12 colon.
Take `CCOc1ccc(C2N(c3cc(OC)c(OC)c(OC)c3)C(=O)C2(F)F)cc1` (stereo not drawn): the growth in the test with RPMI-8226 leukemia is 14.6%; in the test on OVCAR-8 ovarian, 43.2%; with OVCAR-5 ovarian, 66.5%; with OVCAR-4 ovarian, 49.6%; with SK-OV-3 ovarian, 71.9%; in the test on IGROV1 ovarian it was 37.8%. Moreover, the growth was 7.25% (active) in the test with OVCAR-3 ovarian; 37.4% with HS 578T breast; 28.9% in the test with NCI/ADR-RES ovarian; 70% with T-47D breast; 44.2% in the test on BT-549 breast; 16.8% with MDA-MB-435 melanoma. For the same compound, the growth with SW-620 colon was 25.5%; in the test on MCF7 breast it was 17.2%; with HCT-116 colon, 8.92% (active); with HCC-2998 colon, 81.7%; in the test with KM12 colon, 28%.
With `O=C1CCc2ccccc2N1`, the growth with RPMI-8226 leukemia was 106%; with OVCAR-8 ovarian it was 105%; in the test with OVCAR-5 ovarian, 103%; in the test with OVCAR-4 ovarian, 94.7%; in the test on SK-OV-3 ovarian, 108%; in the test with IGROV1 ovarian it was 98.4%. Further, the growth in the test with OVCAR-3 ovarian is 102%; with HS 578T breast it was 103%; in the test on NCI/ADR-RES ovarian, 101%; in the test with T-47D breast, 109%; in the test on BT-549 breast it was 107%; in the test on MDA-MB-435 melanoma, 97.6%. The growth in the test with SW-620 colon is 102%; in the test on MCF7 breast, 96.6%; with HCT-116 colon, 101%; in the test with HCC-2998 colon, 84.8%; with KM12 colon, 96.6%.
